Test results published in PubChem BioAssay AID743200 (The Scripps Research Institute Molecular Screening Center, 2013).
In all, about 1,500 compounds went through this assay and about 950 (63%) were called active. Rule as the data show it: active = inhibition above about 25%; inactive = the rest. So high a share suggests a set chosen from earlier hits. Only a sample is shown.

target: Major prion protein (Homo sapiens) (UniProt P04156); experiment: confirmation of inhibitors of cell surface human prion protein, confirmation, cell-based, TR-FRET (AID 743200); conditions: cell surface PrPC level, at 13.8 µM, hits give high values

SMILES	inhibition
CCc1nc(SCC(=O)NNC(=O)c2ccc(C)cc2)c2ccccc2n1	118% (active)
Cc1ccsc1C(=O)OCC(=O)Nc1cccc(F)c1	8.25% (inactive)
O=C(Nc1ccc(C2CC2(Cl)Cl)cc1)c1cccc([N+](=O)[O-])c1 (stereo not drawn)	24.7% (active)
COc1ccc(NC(=O)COC(=O)CNC(=O)C2CCCCC2)cc1	3.04% (inactive)
COc1cc(-n2c(=S)[nH]c3ccc(C)cc3c2=O)c(Cl)cc1Cl	46.2% (active)
NC(=O)C1CCN(Cc2nc3c(Br)cc(Br)cc3c(=O)[nH]2)CC1	41.7% (active)
CCCCNc1c(-c2cccc(Sc3ccc(OC)cc3)c2)nc2ccccn12	17% (inactive)
Cc1ccnc(NC(=O)C2CCN(S(=O)(=O)c3c(C)c(C)cc(C)c3C)CC2)c1	20.7% (inactive)
Cc1[nH]n(-c2ccccc2)c(=O)c1/C=N/NC(=O)c1ccoc1C	60.1% (active)
Cc1sc2ncnc(SCC(=O)Nc3ccc(CN4CCCC4)cc3)c2c1C	53.1% (active)
CC(=O)c1sc2nc(SCC(=O)N3CCCCC3)[nH]c(=O)c2c1C	28.8% (active)
CCOC(=O)c1c(-c2ccccc2)oc2cc(Br)c(O)cc12	90.9% (active)
CN1/C(=C\C(=O)c2oc3ccccc3c2N)C(C)(C)c2ccccc21	49.3% (active)
O=C(c1ccc(F)cc1)c1cn(Cc2ccc(F)cc2)c2cc3c(cc2c1=O)OCCO3	90.5% (active)
N#C/C=C1\Sc2ccccc2C(=O)N1CC(=O)N1CCN(S(=O)(=O)c2ccccc2)CC1	67.5% (active)
COc1ccc(S(=O)(=O)N2CCOCC2)cc1NC(=O)CSc1ncnc2ccccc12	92.1% (active)
CCOC(=O)c1c(C)[nH]c(=S)c(C#N)c1-c1ccccc1	43.5% (active)
COc1ccc(OC)c(NC(=O)c2cc(-c3cc(F)ccc3OCC3CCCO3)n[nH]2)c1 (stereo not drawn)	10.2% (inactive)
O=C(CC(O)(C(F)(F)F)C(F)(F)F)Nc1ccc(Cl)c(Cl)c1	58.3% (active)
Cc1cc2cc(CNC(=O)c3ccc(S(=O)(=O)N4CCOCC4)cc3)ccc2[nH]1	15.2% (inactive)
O=C(/C=C/c1ccc([N+](=O)[O-])o1)NNC(=O)c1ccc(F)cc1	64.6% (active)

SMILES	inhibition
Cc1nc(/N=C(\N)NC(=O)NC2CCCCC2)nc2ccccc12	29.3% (active)
O=C(COC(=O)c1ccccc1SCC(=O)NC1CCCCC1)NC1CCCCC1	24.6% (active)
CCCCCCCCCCCCn1ccc(=N)cc1	38.5% (active)
CC(=O)N1c2ccc(S(=O)(=O)N3CCCC(C(=O)Nc4cccc(F)c4)C3)cc2CC1C (stereo not drawn)	49.1% (active)
COC(=O)Cc1[nH]n(-c2nc3ccccc3s2)c(=O)c1C(C)=Nc1ccc(OC)cc1	5.13% (inactive)
CCCCC(=O)NC(c1ccc(OC)c(OC)c1)c1ccc2cccnc2c1O (stereo not drawn)	26.9% (active)
O=c1[nH]cccc1-c1nc2ccccc2n1Cc1ccc(Cl)cc1	35.3% (active)
Cc1ccc(CNC(=O)Nc2nnc([C@H]3C[C@H](O)[C@@H](CO)O3)s2)cc1	-0.76% (inactive)
CC(=O)N1CCCc2cc(S(=O)(=O)N3CCCC(C(=O)NCc4ccc(Cl)cc4)C3)ccc21 (stereo not drawn)	17.2% (inactive)
CCc1c(C)nc2cc(-c3cccs3)[nH]n2c1=O	41.7% (active)
CCCOc1ccc(C2C(C(=O)c3ccc(C)o3)=C(O)C(=O)N2CCCn2ccnc2)cc1 (stereo not drawn)	52.6% (active)
CO[C@H]([C@H](C)/C=C/N(C)C=O)[C@@H](C)C(=O)CC[C@H](C)[C@H](O)[C@H](C)[C@H]1OC(=O)/C=C/C(C)=C/[C@H](O)[C@H](OC)C[C@@H]2C=CC[C@@H](C[C@H](OC)[C@@]3(CO3)[C@@H](OC)C[C@@H](OC)[C@@H]1C)O2	32.5% (active)
O=C(Oc1ccccc1)Oc1ccc2c(c1)oc(=O)c1ccccc12	40.9% (active)
Cc1cc2ccccc2n1CCNC(=O)COc1ccc2ccccc2c1	48.4% (active)
COC(=O)CSc1nc(C2CC2)nc2ccccc12	35.9% (active)
FC(F)(F)c1cccc(NC(=S)OC2CCC23CCC(c2ccccc2)CC3)c1 (stereo not drawn)	15.7% (inactive)
CN(C)CCNC(=O)c1ccc(Cl)c2cc3ccccc3nc12	45.2% (active)
COc1cccc2sc3cc(NCC[C@@H]4CCCN4C)ccc3c(=O)c12	46% (active)
O=C(NC(Nc1nc2ccc([N+](=O)[O-])cc2s1)(C(F)(F)F)C(F)(F)F)c1ccccc1	65.9% (active)
CCCCCCCCn1c2c(c(=N)c3c1CCC3)CCCC2	44.9% (active)
CCC(C)(O)C(=O)OC1C(=O)OC2CC3C(C)=CC(=O)C(O)C3(C)C3C4(O)OCC23C1C(C)C4O (stereo not drawn)	98.8% (active)

SMILES	inhibition
O=C(Nc1cccn(Cc2ccccc2Cl)c1=O)NC1CCCCC1	15.9% (inactive)
Cc1ccc(NC(=O)c2sc3nc(N)c(C#N)cc3c2N)cc1	35.3% (active)
CC(=O)N1CCCc2cc(S(=O)(=O)N3CCCC(C(=O)N4CCN(c5cccc(Cl)c5)CC4)C3)ccc21 (stereo not drawn)	38.3% (active)
COc1ccc2c(Cl)c(-c3nnco3)sc2c1	37.6% (active)
O=C(Cc1ccccc1)Nc1cccc(NC(=O)c2ccccc2)c1	11.2% (inactive)
CCCc1nc(SCC(=O)Nc2ccc(S(=O)(=O)N(C)C)cc2)c2ccccc2n1	90.7% (active)
CC(=O)c1nc(N2C(=O)C3CC=C(C)CC3C2=O)sc1C (stereo not drawn)	18% (inactive)
N#Cc1ccc(OCC(=O)Nc2nc(-c3ccccn3)cs2)cc1	18.7% (inactive)
O=C(Nc1ccc(N2CCN(C(=O)c3ccccc3)CC2)c(Cl)c1)c1cccnc1	12.3% (inactive)
COc1ccc(C(=O)Nc2nc(-c3ccc(S(=O)(=O)N4CCOCC4)cc3)cs2)cc1	27.4% (active)
C=CCNC(=O)CSc1nc2scc(-c3ccco3)c2c(=O)n1CC=C	31.3% (active)
Cc1ccc(Oc2cnn(-c3ccccc3)c(=O)c2Br)cc1	51.9% (active)
Cc1ccc(CSc2ccc(S(=O)(=O)N3CCCCC3)cn2)cc1	6.8% (inactive)
Fc1ccc2[nH]c3c(N4CCSCC4)ncnc3c2c1	35.3% (active)
CC(=O)Nc1cccc(OCC(=O)/C=C2\N(C)c3ccccc3C2(C)C)c1	20.8% (inactive)
Cc1cccc(CS(=O)(=O)c2ncc(Cl)c(C(=O)Nc3ccc(F)cc3)n2)c1	15.9% (inactive)
O=C1CCCC2=C1C(c1cccs1)n1nc(SCc3ccccc3)nc1N2 (stereo not drawn)	20% (inactive)
Cc1cccc(NC(=O)c2nc(S(=O)(=O)Cc3ccccc3)ncc2Cl)c1	39.3% (active)
CC1(C)Cc2ccccc2-c2[nH]c(=S)[nH]c(=O)c21	81.8% (active)
N#Cc1c(-c2cccs2)nc(SCC(=O)c2ccc(Br)cc2)[nH]c1=O	74.2% (active)
Cn1c(=S)sc2ccc3ccccc3c21	75.4% (active)
